The text below walks through data of PubChem BioAssay (EPA / NIEHS).

The source made the active and inactive calls. The calls were made as follows: active = hit-call score of the fitted dose curve at least 0.9, where 1 is the maximum; inactive = score below 0.9.

Read-out in this experiment: Interleukin 6 Receptor (IL6R), IL6R (gene 3570)
The experiment can be described thus: LTEA_HepaRG_IL6R: Life Technologies and Expression Analysis (LTEA) Assay for Interleukin 6 Receptor (IL6R) using HepaRG (AID 2283510).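 As to AC50: differentiated human HepaRG liver cells in serum-free induction medium; TaqMan qRT-PCR signal normalized to ACTB GAPDH and POLR2A housekeeping genes.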 Particulars: mRNA level, 48 h; actives raise or lower the signal. A digest of the protocol:
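IL6R transcript level by qRT-PCR after 48 h chemical exposure (8-point, half-log, max 100 uM, 0.5% DMSO vehicle) of HepaRG cells in serum-free induction medium. Normalized to three housekeeping genes; curves fitted in both directions relative to DMSO.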
In the case of `CCCCCc1ccc(N)cc1`, the outcome was inactive.
On the same count and under the same terms, the same measure for `CC(O)CC(C)(C)O` (stereo unspecified): “inactive”.
Still for that read-out and setting: the entry for `O=C1CCC(C2CCCCC2)CC1` is “inactive”.
Still for that read-out and setting: the same measure for `CC[C@@H]1C[C@H](N(Cc2cc(C(F)(F)F)cc(C(F)(F)F)c2)C(C)=O)c2cc(C(F)(F)F)ccc2N1C(=O)OC(C)C`: “inactive”; for `O=c1ccc2ccccc2o1`: “inactive”; for `CC(C)(c1cc(Br)c(O)c(Br)c1)c1cc(Br)c(O)c(Br)c1`: “inactive”.
For the compound `CO[C@H]1/C=C/O[C@@]2(C)Oc3c(C)c(O)c4c(O)c(c(/C=N/N5CCN(C)CC5)c(O)c4c3C2=O)NC(=O)/C(C)=C\C=C\[C@H](C)[C@H](O)[C@@H](C)[C@@H](O)[C@@H](C)[C@H](OC(C)=O)[C@@H]1C`, the outcome was inactive.
On the same count and under the same terms, the entry for `O=C=NCCCCCCN=C=O` is “inactive”; for `O=C(Nc1ccc(Cl)cc1)Nc1ccc(Cl)c(Cl)c1` it is “inactive”.
`Cc1c2ccccc2c(C)c2c1ccc1ccccc12`: the AC50 (usually the concentration at which the activity in the assay is half-maximal) is 13.5 µM (active).
As to `Cc1ncc(CO)c(CO)c1O`, the outcome was inactive.
Regarding `COc1cccc([C@H](O)C2CCN(CCc3ccc(F)cc3)CC2)c1OC`, the call was inactive.
As to `CCN(Cc1cccnc1)C(=O)c1cccc(Cl)c1[C@]1(C)C(=O)N(Cc2ccc(OC)cc2OC)c2ccc(Cl)cc21`, the AC50 is 19.9 µM (active).
As to `Cc1oc2c(NC(=O)c3c(Cl)cccc3Cl)cccc2c1C(C)(C)O`, the half-maximal activity concentration (AC50) is 23.8 µM (active).
For the compound `CC1=CC(=O)/C(=C(/C)O)C(=O)O1`, the compound was called inactive.
For the compound `c1ccc2ccccc2c1`, the compound was called inactive.
As for `O=c1c(-c2ccc(O)cc2)coc2cc(O)cc(O)c12`, the outcome was inactive.
Consider `Cc1ccc2oc(CN(Cc3ccccc3)C(=O)Nc3c(F)cc(F)cc3F)c(-c3ccc(Cl)cc3)c2c1`, for which the result was inactive.
In the case of `C[C@]12CC[C@@H]3c4ccc(O)cc4CC[C@H]3[C@@H]1CCC2=O`, the result was inactive.
As to `COc1cc(C(=O)NC2CCN(C)CC2)ccc1Nc1ncc2c(n1)N(C1CCCC1)CC(F)(F)C(=O)N2C`, the AC50 was 86.4 µM (active).
In the case of `CCCCOC(=O)CC(CC(=O)OCCCC)(OC(C)=O)C(=O)OCCCC`, the compound was classed as inactive.
Take `O=C(O)Cc1cc(I)c(Oc2ccc(O)c(I)c2)c(I)c1`: the AC50 was 42.7 µM (active).
In the case of `CC1(C)NC(=O)N(c2ccc([N+](=O)[O-])c(C(F)(F)F)c2)C1=O`, the call was inactive.
The same measure, in the same setting: the entry for `CCCCOC(=O)c1ccc(O)cc1` is “inactive”.
For `CC/C(=C(/CC)c1ccc(O)cc1)c1ccc(O)cc1`, the AC50 was 78.5 µM (active).
Same read-out and setting: the same measure for `NCc1cccc(C2CCN(C(=O)c3ccc(C#Cc4ccccc4F)o3)CC2)c1`: 82.5 µM (active).
For the compound `CCCCCCCCN(C)CCCCCCCC`, the compound was classed as inactive.
For the compound `O=C(O)Cn1c(=O)n(Cc2ccc(Br)cc2F)c(=O)c2ccc(Cl)cc21`, the call was inactive.
With `CCCCCCCCOc1ccc(C(=O)c2ccccc2)c(O)c1`, the call was inactive.
Take `CC(=O)N1CCN(c2ccc(OC[C@H]3CO[C@](Cn4ccnc4)(c4ccc(Cl)cc4Cl)O3)cc2)CC1`: the AC50 was 13.9 µM (active).
For the compound `c1ccc2n[nH]nc2c1`, the outcome was inactive.
The same measure, in the same setting: the entry for `O=CCCCC=O` is “inactive”.
With `CN(C)c1ccc(C(=C2C=CC(=[N+](C)C)C=C2)c2ccc(N(C)C)cc2)cc1`, the concentration at half-maximal activity (AC50) was 12.5 µM (active).
For the compound `CN(C)C(=O)C1(N2CCCCC2)CCN(CC[C@@]2(c3ccc(Cl)c(Cl)c3)CN(C(=O)c3ccccc3)CCO2)CC1`, the compound was called inactive.
Same read-out and setting: the same measure for `CCCCCCCCCCCC[N+](C)(C)C`: “inactive”; for `Cc1cc2c(cc1C(F)(F)F)N(C(=O)Nc1ccc(Oc3cccnc3C)nc1)CC2`: “inactive”.
